Reference: the supplement of paper PMC10849652
The full data set covers some 7,900 targets. This sample favours those with a hit. About 0.6% of all pairs of compound and target were hits.

Columns and labels:
Experiment in all cases: log2 fold change, soluble protein after heating vs DMSO (PISA); higher = thermal stabilisation; K562 cells, 10 uM, 30 min; active = over 0.2 and 3.5 SD of the protein, either way, in both replicates (recomputed)
IRAK-1-4 Inhibitor I = compound: C1COCCN1CCN2C3=CC=CC=C3N=C2NC(=O)C4=CC(=CC=C4)[N+](=O)[O-] [IRAK-1-4 Inhibitor I]
Method in brief: (§1)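 K562 cells at 2×10^6 cells/mL were treated with 10 μM compound for 30 min. Aliquots were heated for 3 min across 48°C-58°C, pooled, and extracted in PBS with 0.5% NP-40 at 4°C; soluble protein was the supernatant after 21,000xg for 90 min. Soluble protein was quantified by TMTpro 16plex LC-MS/MS with channel sums equalised, and reported as log2 fold change in thermal stability against DMSO controls, with values from duplicates.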

ibrutinib = compound: C=CC(=O)N1CCC[C@@H](n2nc(-c3ccc(Oc4ccccc4)cc3)c3c(N)ncnc32)C1 [ibrutinib]
Method in brief: as §1

[1] = compound: CC(=O)c1cnc2ccc(-c3cc(Cl)c(O)c(Cl)c3)nc2c1N[C@H]1CC[C@H](CN(C)C)CC1
Method in brief: as §1

ralimetinib = compound: CC(C)(C)Cn1c(N)nc2ccc(-c3[nH]c(C(C)(C)C)nc3-c3ccc(F)cc3)nc21 [ralimetinib]
Method in brief: as §1

[2] = compound: CC(C)(O)CC(=O)NCCn1ccc2ncnc(Nc3ccc(Oc4cccc(C(F)(F)F)c4)c(Cl)c3)c21
Method in brief: as §1

[3] = compound: CC(C)C1=C2N=C(C=C(N2N=C1)NCC3=CC=CC=C3)NCCCCCCN
Method in brief: as §1

[4] = compound: CC(C)C[C@@H](C=O)NC(=O)[C@H](CC(C)C)NC(=O)[C@H](CC(C)C)NC(=O)OCc1ccccc1
Method in brief: as §1

pinometostat = compound: CC(C)N(C[C@H]1O[C@@H](n2cnc3c(N)ncnc32)[C@H](O)[C@@H]1O)[C@H]1C[C@@H](CCc2nc3cc(C(C)(C)C)ccc3[nH]2)C1 [pinometostat]
Method in brief: as §1

[5] = compound: CC1=C(C(CC(=O)N1)C2=CC=C(C=C2)C(F)(F)F)C(=O)NC3=C(C=C4C(=C3)C=NN4)F
Method in brief: as §1

[6] = compound: CC1=C(C2=C(C=C1)C(=O)C3=CC=CC=C3N2CCCN)C
Method in brief: as §1

Measured: log2 fold change

QRSL1 (UniProt Q9H0R6)
UniProt Q9H0R6, sequence (Q9H0R6 whole entry, looked up): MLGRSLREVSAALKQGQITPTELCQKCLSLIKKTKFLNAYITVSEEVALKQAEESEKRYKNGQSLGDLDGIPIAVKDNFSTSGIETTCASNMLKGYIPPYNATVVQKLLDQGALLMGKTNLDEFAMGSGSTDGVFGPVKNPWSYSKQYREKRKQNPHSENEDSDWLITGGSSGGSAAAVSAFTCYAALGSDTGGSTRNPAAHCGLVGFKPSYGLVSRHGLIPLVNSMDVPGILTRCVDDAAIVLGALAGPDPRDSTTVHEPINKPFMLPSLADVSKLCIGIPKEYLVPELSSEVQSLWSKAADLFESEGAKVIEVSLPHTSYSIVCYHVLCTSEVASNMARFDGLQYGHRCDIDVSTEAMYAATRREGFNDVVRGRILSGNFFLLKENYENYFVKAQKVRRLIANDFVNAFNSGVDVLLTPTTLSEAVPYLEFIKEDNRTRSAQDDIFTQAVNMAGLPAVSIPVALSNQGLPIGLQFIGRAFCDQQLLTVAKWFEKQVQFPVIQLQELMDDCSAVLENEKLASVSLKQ
inactive: IRAK-1-4 Inhibitor I 0.016 | ibrutinib 0.023 | [1] -0.025 | ralimetinib 0.001 | [2] -0.071 | [4] -0.003 | pinometostat -0.087 | [5] 0.041 | [6] 0.025
active: [3] -0.231

PSMD6 (UniProt Q15008)
UniProt Q15008, sequence (Q15008 whole entry, looked up): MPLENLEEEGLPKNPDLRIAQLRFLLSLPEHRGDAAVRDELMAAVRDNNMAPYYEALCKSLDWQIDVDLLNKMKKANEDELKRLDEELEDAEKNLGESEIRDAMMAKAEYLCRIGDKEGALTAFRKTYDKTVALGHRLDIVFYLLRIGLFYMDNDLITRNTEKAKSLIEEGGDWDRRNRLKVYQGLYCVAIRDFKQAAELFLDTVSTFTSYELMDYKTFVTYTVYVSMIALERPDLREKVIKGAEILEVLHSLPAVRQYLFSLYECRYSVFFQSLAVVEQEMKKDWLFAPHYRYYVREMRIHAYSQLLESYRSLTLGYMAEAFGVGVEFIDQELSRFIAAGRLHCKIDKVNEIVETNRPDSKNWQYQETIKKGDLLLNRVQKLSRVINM
inactive: IRAK-1-4 Inhibitor I -0.037 | ibrutinib -0.036 | [1] 0.081 | ralimetinib 0.087 | [2] 0.05 | [3] 0.038 | pinometostat 0.047 | [5] 0.028 | [6] 0.012
active: [4] -0.221

PKN1 isoform 2 (UniProt Q16512)
inactive: IRAK-1-4 Inhibitor I -0.014 | ibrutinib -0.018 | ralimetinib 0.006 | [2] -0.09 | [3] -0.038 | [4] 0.002 | pinometostat 0.057 | [5] -0.002 | [6] 0.047
active: [1] -1.2

QKI (UniProt Q96PU8)
inactive: IRAK-1-4 Inhibitor I -0.034 | ibrutinib -0.004 | [1] -0.113 | ralimetinib 0.007 | [2] 0.019 | [3] -0.221 | [4] -0.005 | pinometostat -0.026 | [5] 0.046 | [6] -0.043

PTDSS1 (UniProt P48651)
active: [3] -0.585
inactive: IRAK-1-4 Inhibitor I -0.146 | ibrutinib 0.118 | [1] 0.021 | ralimetinib 0.029 | [2] -0.023 | [4] 0.061 | pinometostat 0.212 | [5] 0.093 | [6] 0.035

PPP1CA (UniProt P62136)
UniProt P62136, sequence (P62136 whole entry, looked up): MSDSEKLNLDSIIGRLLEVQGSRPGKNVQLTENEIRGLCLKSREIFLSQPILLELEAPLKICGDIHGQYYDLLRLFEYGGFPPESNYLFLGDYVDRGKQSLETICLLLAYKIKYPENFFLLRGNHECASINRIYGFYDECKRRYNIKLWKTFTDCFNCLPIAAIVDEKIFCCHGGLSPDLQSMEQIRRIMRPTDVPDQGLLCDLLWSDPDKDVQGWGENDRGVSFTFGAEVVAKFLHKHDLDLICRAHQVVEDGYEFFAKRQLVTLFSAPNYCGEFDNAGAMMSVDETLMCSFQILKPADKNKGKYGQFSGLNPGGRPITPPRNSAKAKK
inactive: IRAK-1-4 Inhibitor I 0.041 | ibrutinib -0.02 | [1] -0.018 | ralimetinib -0.012 | [2] 0.007 | [3] 0.015 | [4] 0.009 | pinometostat -0.071 | [5] -0.013 | [6] -0.007

PML (UniProt P29590)
UniProt P29590, sequence (P29590 whole entry, looked up): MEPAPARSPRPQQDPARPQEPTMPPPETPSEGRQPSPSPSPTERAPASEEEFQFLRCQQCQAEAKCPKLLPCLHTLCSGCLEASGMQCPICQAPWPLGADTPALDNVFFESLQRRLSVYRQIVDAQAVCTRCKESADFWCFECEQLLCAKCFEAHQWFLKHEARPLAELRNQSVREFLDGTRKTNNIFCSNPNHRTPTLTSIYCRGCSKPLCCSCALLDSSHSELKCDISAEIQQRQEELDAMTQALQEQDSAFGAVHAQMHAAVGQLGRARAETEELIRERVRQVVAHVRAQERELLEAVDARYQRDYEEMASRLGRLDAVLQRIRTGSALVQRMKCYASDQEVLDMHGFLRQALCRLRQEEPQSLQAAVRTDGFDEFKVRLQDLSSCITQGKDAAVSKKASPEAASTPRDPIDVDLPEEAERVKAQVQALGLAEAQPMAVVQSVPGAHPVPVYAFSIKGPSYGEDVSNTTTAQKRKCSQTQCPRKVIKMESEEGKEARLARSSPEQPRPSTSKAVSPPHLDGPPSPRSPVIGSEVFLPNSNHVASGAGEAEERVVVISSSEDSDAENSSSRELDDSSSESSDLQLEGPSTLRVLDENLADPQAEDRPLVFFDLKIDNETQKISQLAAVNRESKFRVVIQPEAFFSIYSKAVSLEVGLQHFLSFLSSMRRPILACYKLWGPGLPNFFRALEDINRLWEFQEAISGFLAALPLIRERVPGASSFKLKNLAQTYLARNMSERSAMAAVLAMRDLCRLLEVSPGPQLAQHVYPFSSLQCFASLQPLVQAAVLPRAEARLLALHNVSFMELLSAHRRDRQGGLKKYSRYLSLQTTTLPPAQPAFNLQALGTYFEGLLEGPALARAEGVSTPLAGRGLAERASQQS
inactive: IRAK-1-4 Inhibitor I 0.031 | ibrutinib 0.006 | [1] 0.052 | ralimetinib 0.045 | [2] 0.012 | [3] -0.025 | [4] -0.05 | pinometostat -0.021 | [5] 0.07 | [6] -0.035

PTTG1 (UniProt O95997)
UniProt O95997, sequence (O95997 whole entry, looked up): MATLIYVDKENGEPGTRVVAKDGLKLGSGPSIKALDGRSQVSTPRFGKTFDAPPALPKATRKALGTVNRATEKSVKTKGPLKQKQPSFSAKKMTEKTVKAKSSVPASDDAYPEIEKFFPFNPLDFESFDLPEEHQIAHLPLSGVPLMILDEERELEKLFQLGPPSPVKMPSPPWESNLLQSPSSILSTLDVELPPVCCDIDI
active: [4] 0.393
inactive: IRAK-1-4 Inhibitor I -0.026 | ibrutinib -0.017 | [1] 0.057 | ralimetinib -0.069 | [2] -0.03 | [3] -0.002 | pinometostat 0.036 | [5] 0.055 | [6] -0.084

POLR2K (UniProt P53803)
active: [3] 0.429
inactive: IRAK-1-4 Inhibitor I -0.041 | ibrutinib 0.003 | [1] 0.059 | ralimetinib -0.093 | [2] 0.028 | [4] 0.093 | pinometostat -0.092 | [5] -0.02 | [6] 0.027

PCTP (UniProt Q9UKL6)
UniProt Q9UKL6, sequence (Q9UKL6 whole entry, looked up): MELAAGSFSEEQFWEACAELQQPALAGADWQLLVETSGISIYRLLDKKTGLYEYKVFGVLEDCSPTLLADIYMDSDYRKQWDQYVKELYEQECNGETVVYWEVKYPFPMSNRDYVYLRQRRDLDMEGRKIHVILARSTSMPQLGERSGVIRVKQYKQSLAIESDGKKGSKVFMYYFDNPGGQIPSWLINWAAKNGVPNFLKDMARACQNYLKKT
inactive: IRAK-1-4 Inhibitor I -0.009 | ibrutinib -0.018 | [1] 0.054 | ralimetinib -0.081 | [2] -0.091 | [4] -0.012 | pinometostat -0.013 | [5] 0.04 | [6] 0.005
active: [3] -0.266

PLCG1 isoform 2 (UniProt P19174)
inactive: IRAK-1-4 Inhibitor I -0.079 | ibrutinib 0.03 | [1] 0.041 | ralimetinib -0.042 | [3] -0.23 | [4] 0.007 | pinometostat 0.069 | [5] 0.023 | [6] -0.027
active: [2] -0.362

PSMD11 (UniProt O00231)
UniProt O00231, sequence (O00231 whole entry, looked up): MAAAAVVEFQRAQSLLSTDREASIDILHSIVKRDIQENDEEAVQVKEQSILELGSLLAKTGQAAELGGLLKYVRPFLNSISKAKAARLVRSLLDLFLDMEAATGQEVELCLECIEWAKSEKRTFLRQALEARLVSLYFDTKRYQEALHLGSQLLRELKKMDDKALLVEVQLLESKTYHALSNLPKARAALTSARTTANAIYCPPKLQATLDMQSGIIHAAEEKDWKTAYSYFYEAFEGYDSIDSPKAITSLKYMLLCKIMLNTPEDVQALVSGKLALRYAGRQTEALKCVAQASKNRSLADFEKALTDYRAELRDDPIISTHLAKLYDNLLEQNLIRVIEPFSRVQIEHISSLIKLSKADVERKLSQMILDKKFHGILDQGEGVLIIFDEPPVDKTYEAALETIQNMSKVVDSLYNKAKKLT
inactive: IRAK-1-4 Inhibitor I -0.048 | ibrutinib 0 | [1] 0.086 | ralimetinib 0.076 | [2] 0 | [3] -0.001 | pinometostat 0.029 | [5] 0.011 | [6] 0.037
active: [4] -0.263

POLR2B (UniProt P30876)
active: [1] 0.262
inactive: IRAK-1-4 Inhibitor I -0.095 | ibrutinib -0.002 | ralimetinib 0.066 | [2] -0.047 | [3] 0.08 | [4] 0.03 | pinometostat 0.037 | [5] -0.031 | [6] 0.03

PHLDB1 isoform 2 (UniProt Q86UU1)
inactive: IRAK-1-4 Inhibitor I 0.014 | ibrutinib -0.055 | ralimetinib 0.005 | [2] -0.053 | [3] -0.018 | [4] 0.016 | pinometostat -0.011 | [5] 0.091 | [6] 0.118
active: [1] -0.832

PSMD8 (UniProt P48556)
UniProt P48556, sequence (P48556 whole entry, looked up): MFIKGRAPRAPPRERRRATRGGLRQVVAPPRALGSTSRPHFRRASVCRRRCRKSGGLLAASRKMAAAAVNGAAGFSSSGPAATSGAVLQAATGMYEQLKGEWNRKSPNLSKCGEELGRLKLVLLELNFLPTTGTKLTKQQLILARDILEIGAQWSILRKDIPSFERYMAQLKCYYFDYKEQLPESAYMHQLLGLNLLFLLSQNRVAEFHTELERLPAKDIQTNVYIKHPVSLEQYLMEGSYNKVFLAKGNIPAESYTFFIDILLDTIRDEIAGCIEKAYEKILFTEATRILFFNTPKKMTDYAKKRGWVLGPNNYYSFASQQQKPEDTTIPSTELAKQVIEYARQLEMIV
inactive: IRAK-1-4 Inhibitor I -0.058 | ibrutinib -0.033 | [1] 0.076 | ralimetinib -0.012 | [2] 0.022 | [3] 0.016 | [4] -0.194 | pinometostat 0.031 | [5] 0.051 | [6] -0.014

PCYT1B (UniProt Q9Y5K3)
inactive: IRAK-1-4 Inhibitor I 0.014 | ibrutinib -0.029 | [1] -0.072 | ralimetinib 0.011 | [2] 0.001 | [3] -0.172 | [4] 0.027 | pinometostat -0.011 | [5] 0.058 | [6] -0.12

PPP1R12A (UniProt O14974)
inactive: IRAK-1-4 Inhibitor I -0.013 | ibrutinib -0.022 | ralimetinib 0 | [2] 0 | [3] -0.119 | [4] -0.014 | pinometostat -0.003 | [6] -0.01
active: [1] -0.666 | [5] -0.514

POLD1 (UniProt P28340)
UniProt P28340, sequence (P28340 whole entry, looked up): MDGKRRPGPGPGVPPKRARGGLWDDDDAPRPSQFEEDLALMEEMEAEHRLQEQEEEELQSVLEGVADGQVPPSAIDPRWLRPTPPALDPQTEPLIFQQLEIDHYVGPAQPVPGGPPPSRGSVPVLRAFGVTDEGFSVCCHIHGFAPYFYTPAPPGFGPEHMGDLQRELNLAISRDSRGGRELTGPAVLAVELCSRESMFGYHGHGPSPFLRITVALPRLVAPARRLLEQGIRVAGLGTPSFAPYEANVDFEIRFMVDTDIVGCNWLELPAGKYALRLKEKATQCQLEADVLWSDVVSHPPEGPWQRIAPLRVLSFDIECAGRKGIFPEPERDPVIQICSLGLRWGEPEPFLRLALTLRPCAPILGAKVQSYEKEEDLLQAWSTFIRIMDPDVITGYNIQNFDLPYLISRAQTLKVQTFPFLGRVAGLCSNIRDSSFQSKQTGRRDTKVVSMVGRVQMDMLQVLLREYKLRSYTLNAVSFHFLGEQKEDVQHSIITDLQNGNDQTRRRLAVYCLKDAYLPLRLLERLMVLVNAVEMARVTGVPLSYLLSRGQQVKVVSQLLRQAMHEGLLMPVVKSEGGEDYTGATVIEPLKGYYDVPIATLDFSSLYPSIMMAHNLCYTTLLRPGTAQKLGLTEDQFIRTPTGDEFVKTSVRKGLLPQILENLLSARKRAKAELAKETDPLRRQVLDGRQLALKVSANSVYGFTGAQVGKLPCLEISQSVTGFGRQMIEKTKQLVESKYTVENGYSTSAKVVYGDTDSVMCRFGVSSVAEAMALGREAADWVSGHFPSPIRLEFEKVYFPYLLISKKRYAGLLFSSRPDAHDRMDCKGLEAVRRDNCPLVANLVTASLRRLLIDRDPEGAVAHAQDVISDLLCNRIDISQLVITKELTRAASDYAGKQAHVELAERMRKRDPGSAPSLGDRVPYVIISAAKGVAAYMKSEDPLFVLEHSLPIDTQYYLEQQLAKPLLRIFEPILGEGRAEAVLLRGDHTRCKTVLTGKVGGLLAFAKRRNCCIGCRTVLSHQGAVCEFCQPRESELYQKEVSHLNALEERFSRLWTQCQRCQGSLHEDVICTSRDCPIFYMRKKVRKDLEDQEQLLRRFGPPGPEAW
inactive: IRAK-1-4 Inhibitor I -0.009 | ibrutinib 0.021 | [1] -0.081 | ralimetinib -0.02 | [2] -0.085 | [3] -0.12 | [4] 0.11 | pinometostat 0.024 | [5] -0.005 | [6] -0.011

PRUNE1 (UniProt Q86TP1)
inactive: IRAK-1-4 Inhibitor I 0.049 | ibrutinib -0.058 | [1] 0.012 | ralimetinib 0.017 | [2] -0.037 | [3] -0.129 | [4] 0.04 | pinometostat 0.08 | [5] -0.019 | [6] -0.021

PSMD2 (UniProt Q13200)
active: [4] -0.296
inactive: IRAK-1-4 Inhibitor I -0.08 | ibrutinib -0.035 | [1] 0.039 | ralimetinib 0.018 | [2] 0.021 | [3] 0.039 | pinometostat 0.019 | [5] 0.04 | [6] -0.036

PCBP2 isoform 3 (UniProt Q15366)
inactive: IRAK-1-4 Inhibitor I -0.065 | ibrutinib -0.048 | [1] -0.056 | ralimetinib 0.017 | [2] -0.067 | [3] -0.211 | [4] -0.029 | pinometostat -0.049 | [5] -0.013 | [6] 0.025

PLK1 (UniProt P53350)
active: [1] -1.17
inactive: IRAK-1-4 Inhibitor I -0.035 | ibrutinib 0.022 | ralimetinib 0.006 | [2] -0.011 | [3] 0.186 | [4] 0.015 | pinometostat 0.019 | [5] 0.005 | [6] 0.144

PRKACB isoform 2 (UniProt P22694)
inactive: IRAK-1-4 Inhibitor I -0.007 | ibrutinib -0.032 | [1] -0.067 | ralimetinib -0.035 | [2] -0.011 | [3] -0.012 | [4] 0.054 | pinometostat -0.008 | [5] -0.034 | [6] 0.044

PPP2R5C isoform 5 (UniProt Q13362)
inactive: IRAK-1-4 Inhibitor I -0.023 | ibrutinib 0.041 | [1] -0.059 | ralimetinib -0.044 | [2] -0.072 | [3] -0.061 | [4] 0.031 | pinometostat 0.011 | [5] 0.005 | [6] -0.018

PIP4K2A (UniProt P48426)
UniProt P48426, sequence (P48426 whole entry, looked up): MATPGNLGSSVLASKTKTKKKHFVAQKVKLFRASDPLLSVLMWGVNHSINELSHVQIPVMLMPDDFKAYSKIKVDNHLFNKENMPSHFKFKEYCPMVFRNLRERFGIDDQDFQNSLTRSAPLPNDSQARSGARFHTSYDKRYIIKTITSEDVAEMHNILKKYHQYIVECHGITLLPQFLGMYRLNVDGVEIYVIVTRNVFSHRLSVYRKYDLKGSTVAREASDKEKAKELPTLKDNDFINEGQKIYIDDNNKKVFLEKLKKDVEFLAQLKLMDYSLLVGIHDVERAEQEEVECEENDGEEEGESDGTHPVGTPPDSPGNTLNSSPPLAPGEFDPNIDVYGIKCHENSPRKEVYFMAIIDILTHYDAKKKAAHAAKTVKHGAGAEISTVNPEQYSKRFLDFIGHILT
active: [1] 0.749
inactive: IRAK-1-4 Inhibitor I 0.115 | ibrutinib -0.03 | ralimetinib -0.068 | [2] -0.108 | [3] 0.074 | [4] 0.018 | pinometostat -0.067 | [5] -0.118 | [6] -0.02

PRKCB isoform 2 (UniProt P05771)
active: [1] -0.373
inactive: IRAK-1-4 Inhibitor I 0.027 | ibrutinib -0.009 | ralimetinib 0.022 | [2] -0.057 | [3] -0.049 | [4] 0.028 | pinometostat 0.014 | [5] 0.013 | [6] -0.025

PGM3 isoform 4 (UniProt O95394)
inactive: IRAK-1-4 Inhibitor I -0.007 | ibrutinib -0.016 | [1] -0.091 | ralimetinib 0.016 | [2] -0.08 | [3] -0.097 | [4] -0.002 | pinometostat 0.012 | [5] -0.021 | [6] 0.02

PRG4 (UniProt Q92954)
inactive: IRAK-1-4 Inhibitor I -0.072 | ibrutinib -0.005 | [1] 0 | ralimetinib 0.011 | [2] 0.059 | [3] 0.29 | [4] 0.054 | pinometostat -0.068 | [5] 0.039 | [6] -0.127

POLA1 (UniProt P09884)
inactive: IRAK-1-4 Inhibitor I -0.034 | ibrutinib -0.06 | [1] -0.02 | ralimetinib -0.018 | [2] -0.066 | [3] -0.151 | [4] 0.005 | pinometostat -0.027 | [5] -0.044 | [6] -0.066
